In the first test the target is Focal adhesion kinase 1 (Homo sapiens) (UniProt Q05397). Put plainly: small-molecule microarray binders of FAK, primary screen, biochemical, 635/667 nm fluorescence, BSA, DTT (AID 1130).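 Also: composite of spot emission at 667 nm and signal to noise over triplicate slides.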 The conditions noted are these: PTK2 binding, 635 nm fluorescence, higher = more signal.
Focal adhesion kinase 1 (Homo sapiens), sequence (Q05397 whole entry, looked up): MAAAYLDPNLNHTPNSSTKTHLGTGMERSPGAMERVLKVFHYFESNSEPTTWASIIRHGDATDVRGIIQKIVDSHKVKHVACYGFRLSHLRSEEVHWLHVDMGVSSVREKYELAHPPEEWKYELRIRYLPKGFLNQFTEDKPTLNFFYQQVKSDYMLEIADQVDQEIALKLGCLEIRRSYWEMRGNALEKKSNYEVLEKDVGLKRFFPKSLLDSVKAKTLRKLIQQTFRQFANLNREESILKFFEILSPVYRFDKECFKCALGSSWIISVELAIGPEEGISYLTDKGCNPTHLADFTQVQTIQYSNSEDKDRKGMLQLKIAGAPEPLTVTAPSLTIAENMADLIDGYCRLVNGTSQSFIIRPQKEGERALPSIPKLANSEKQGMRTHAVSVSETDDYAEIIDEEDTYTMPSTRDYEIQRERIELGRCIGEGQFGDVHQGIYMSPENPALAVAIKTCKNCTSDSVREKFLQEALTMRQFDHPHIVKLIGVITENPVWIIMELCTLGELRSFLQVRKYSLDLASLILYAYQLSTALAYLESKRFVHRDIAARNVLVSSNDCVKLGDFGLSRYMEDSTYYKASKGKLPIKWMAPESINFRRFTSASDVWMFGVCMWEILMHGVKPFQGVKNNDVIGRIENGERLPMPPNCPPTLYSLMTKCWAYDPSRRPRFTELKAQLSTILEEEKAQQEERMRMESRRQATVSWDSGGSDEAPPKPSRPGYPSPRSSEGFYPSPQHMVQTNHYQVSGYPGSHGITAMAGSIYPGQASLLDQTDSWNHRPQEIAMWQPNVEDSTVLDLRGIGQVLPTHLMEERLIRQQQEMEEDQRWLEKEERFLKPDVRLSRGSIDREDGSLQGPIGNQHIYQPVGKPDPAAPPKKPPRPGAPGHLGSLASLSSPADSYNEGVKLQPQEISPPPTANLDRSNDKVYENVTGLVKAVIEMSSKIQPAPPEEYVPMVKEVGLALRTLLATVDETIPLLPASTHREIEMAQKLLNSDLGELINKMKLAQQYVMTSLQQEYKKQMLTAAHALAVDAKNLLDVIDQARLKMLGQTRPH
In turn, `C=C(COC)C(=O)CC[C@H](OC(=O)c1cccnc1)c1ccccc1OCCO` displayed a composite z-score of -0.0493.
On the same count and under the same terms, with `C=C(C(=O)CC[C@@H](OC(=O)c1cccnc1)c1ccc(CO)o1)C(C)C` the figure was 0.113; with `O=C1O[C@H](c2ccccc2)[C@H](c2ccccc2)N2[C@H]1[C@@H](C(=O)Nc1nc3ccccc3s1)[C@]1(C(=O)Nc3ccc(C#CC4=CCCCC4)cc31)[C@H]2c1ccc(OCCO)cc1`, 0.148; with `COCCOC(=O)N1C(=O)[C@@]2(c3cc(C#Cc4ccc(OC)cc4)ccc31)[C@H](C(N)=O)[C@H]1C(=O)O[C@H](c3ccccc3)[C@H](c3ccccc3)N1[C@@H]2c1ccc(O)cc1`, -0.582.
On the same count and under the same terms, for `CN1C(=O)C2C(C1=O)C1C=C(c3ccc(CO)cc3)C2C(C2CC2)N1Cc1sc2ccccc2c1Cl` (stereo not given) the value was 1.89; for `CC1CC/C=C\[C@H]2OC34C=CCN(Cn5nnc6ccccc65)C(=O)[C@H]3N(CCCO)C(=O)[C@@H]4C2C(=O)O1` (stereo not given in full), -0.47; for `O=P(NCC1(CC2(c3ccccc3)CO2)CC1)(c1ccccc1)c1ccccc1` (stereo not given), 0.338.
Same read-out and setting: for `CCOC(=O)C1=CC[C@@H](c2ccccc2)N(S(=O)(=O)c2ccc(C)cc2)[C@H]1c1ccc(C#N)cc1` the value was 0.456.
For the compound `COc1cc(NN2C(C(O)c3ccccc3)C=CC3C(=O)N(c4ccccc4)C(=O)C32)cc(OC)c1OC` (stereo not given), the composite z-score is 0.707.
With `Cn1c2c(c3ccccc31)C(=O)C1NC2C=CC1(C)C(=O)OCc1ccccc1` (stereo not given), the composite z-score is 0.0584.
Still for that read-out and setting: with `Cc1ccc(S[C@]2(C(=O)NCCN3CCOCC3)CC(=O)N(C3CCCCC3)[C@@H]2c2ccc(CO)cc2)cc1` the figure was 1.02; with `COCCOC(=O)N1C(=O)[C@@]2(c3cc(C#CC4=CCCCC4)ccc31)[C@H](c1ccc(OCCO)cc1)N1[C@H](c3ccccc3)[C@H](c3ccccc3)OC(=O)[C@H]1[C@@H]2C(=O)Nc1nc2ccccc2s1`, 0.358.

The subject of the next test is Fibrinogen (Alexa647-labelled). Put plainly: fibrinogen binders on compound microarrays, profiling panel, artefact control for SMM control-protein annotation, biochemical, small-molecule microarray, 635/667 nm fluorescence (AID 1131).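 Also: z-score merges 667 nm fluorescence with per-spot signal-to-noise over triplicate slides.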 The conditions noted are these: fibrinogen-A647 binding fluorescence, higher = more signal.
As to `C[N+](C)(C)CCCCNC(=O)[C@H]1C[C@H]2C(=O)N3CCC[C@H]3C(=O)N2[C@H]1c1ccc(O)cc1`, the composite z-score came to 0.228.
Still for that read-out and setting: for `O=S(=O)(NCCCO)c1ccc(Br)cc1` the value was -0.088; for `Cc1ccc(S(=O)(=O)N2CC(C(=O)O)=CCC2c2ccccc2)cc1` (stereo not given), -0.275.
Same read-out and setting: with `C=CCOC(=O)[C@H]1[C@@H]2C(=O)O[C@@H](c3ccccc3)[C@@H](c3ccccc3)N2[C@@H](c2ccc(OCCOC(=O)[C@@H]3C[C@@H]4C(=O)NCC(=O)N4[C@@H]3c3ccc(O)cc3)cc2)[C@]12C(=O)Nc1ccc(I)cc12` the figure was 0.597; with `CC(=O)NCCCC[C@@H]1NC(=O)[C@@H]2C[C@H](C(=O)NCCCCCC[N+](C)(C)C)[C@H](c3cccc(OCCO)c3)N2C1=O`, 0.416.
The same measure, in the same setting: for `C/C=C/[C@H](CCn1cc([C@H](O)c2ccccc2)nn1)[Si](C)(C)c1ccc(OC)cc1` the value was -1.17; for `CCCNC(=O)[C@@]1(C)c2ccccc2C(=O)N(Cc2cc(C(F)(F)F)cc(C(F)(F)F)c2)[C@H]1c1ccc(CO)cc1`, 0.267.
In turn, `C=C(CCCC)/C(=C/C[C@H](OC(C)=O)c1ccc(CO)o1)c1cc(C(=O)OC)ccc1OC` displayed a composite z-score of 0.579.
The same measure, in the same setting: with `C=CCCN(CC#C[C@H]1Oc2ccccc2S(=O)(=O)N2CCC[C@@H]12)S(=O)(=O)c1ccc(C)cc1` the figure was -0.348; with `CN1C(=O)C2C=CC(C(O)C(c3ccccc3)c3ccccc3)N(Nc3ccccc3)C2C1=O` (stereo not given), 1.03; with `O=C1OCCC/C=C\[C@H]2OC34C=CCN(CCN5CCOCC5)C(=O)[C@H]3N(CCO)C(=O)[C@@H]4C12` (stereo not given in full), -0.786.
Regarding `COCCOC(=O)N1C(=O)[C@@]2(c3cc(C#CC4(O)CCCCCC4)ccc31)[C@H](c1ccc(O)cc1)N1[C@H](c3ccccc3)[C@H](c3ccccc3)OC(=O)[C@H]1[C@@H]2C(=O)N1CCc2cc(OC)c(OC)cc2C1`, the composite z-score was -1.69.
`COCCn1c(C(=O)N2CCCC2)cc2c1C[C@H]1CN(C(=O)c3ccccc3)[C@@](Cc3ccc(OC)cc3)(C(=O)OC)[C@@H]21` had a composite z-score of 0.632.
Same read-out and setting: with `Cc1cc(C)c(C(O)C2C=CC3C(=O)NC(=O)C3N2Nc2ccccn2)c(C)c1` (stereo not given) the figure was 0.925; with `CC(c1ccccc1)C(O)C1C=CC2C(=O)N(Cc3ccccc3)C(=O)C2N1n1cnnc1` (stereo not given), 0.654; with `O=C(NCC(O)CO)[C@@]1(Cc2ccccc2)N=C(c2ccc(OCCCO)cc2)O[C@H]1c1ccccc1` (stereo not given in full), 0.956.
Same read-out and setting: for `CC(c1ccccc1)C(O)C1C=CC2C(=O)N(c3ccccc3)C(=O)C2N1Nc1ccccc1F` (stereo not given) the value was 0.994.
Same read-out and setting: for `C=CC[C@@]1(C(=O)NCc2ccccc2)N=C(c2ccc(OCCCO)cc2)O[C@@H]1c1ccccc1CN=[N+]=[N-]` the value was 0.995.

The values above are taken from PubChem BioAssay.
